This is part of a sample that, as a whole, favours compounds with a hit. Of some 83,000 tested, about 20% had one in any assay.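 Percent growth is the endpoint: 0 to 100 indicates growth inhibition (40 means 60% inhibition), 0 means no net growth, and negative values indicate cell death.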 Unmarked numbers belong to inactive results. Calls of active or inactive are those of the source. How the source made its calls: active means growth percent below 10; inactive means the rest.
Tests used:
Test in all cases: NCI-60 one-dose screen, 48 h (100 = growth as untreated, 0 = no growth, -100 = all killed)
Conditions in all cases: 10 µM
HT29 colon = system: HT29 colon
SNB-75 CNS = system: SNB-75 CNS
SNB-19 CNS = system: SNB-19 CNS
U251 CNS = system: U251 CNS
PC-3 prostate = system: PC-3 prostate
SK-MEL-5 melanoma = system: SK-MEL-5 melanoma
UACC-62 melanoma = system: UACC-62 melanoma
LOX IMVI melanoma = system: LOX IMVI melanoma
SK-MEL-28 melanoma = system: SK-MEL-28 melanoma
SK-MEL-2 melanoma = system: SK-MEL-2 melanoma
SN12C renal = system: SN12C renal
UO-31 renal = system: UO-31 renal
ACHN renal = system: ACHN renal
CAKI-1 renal = system: CAKI-1 renal
CCRF-CEM leukemia = system: CCRF-CEM leukemia
MOLT-4 leukemia = system: MOLT-4 leukemia
SR leukemia = system: SR leukemia
EKVX NSCLC = system: EKVX NSCLC
TK-10 renal = system: TK-10 renal
A498 renal = system: A498 renal

| Structure (SMILES) | growth (HT29 colon) | growth (SNB-75 CNS) | growth (SNB-19 CNS) | growth (U251 CNS) | growth (PC-3 prostate) | growth (SK-MEL-5 melanoma) | growth (UACC-62 melanoma) | growth (LOX IMVI melanoma) | growth (SK-MEL-28 melanoma) | growth (SK-MEL-2 melanoma) | growth (SN12C renal) | growth (UO-31 renal) | growth (ACHN renal) | growth (CAKI-1 renal) | growth (CCRF-CEM leukemia) | growth (MOLT-4 leukemia) | growth (SR leukemia) | growth (EKVX NSCLC) | growth (TK-10 renal) | growth (A498 renal) |
| --- | --- | --- | --- | --- | --- | --- | --- | --- | --- | --- | --- | --- | --- | --- | --- | --- | --- | --- | --- | --- |
| O=C(Nc1ccc(CO)cc1)c1ccccc1Nc1ccnc(C(F)(F)F)c1 | 109% | 87.8% | 106% | 95.4% | 99.5% | 107% | 95.4% | 92.2% | 101% | 123% | 95.6% | 81.5% | 103% | 95.8% | 89.7% | 98.4% | 82.9% |  |  |  |
| COc1ccc2c(c1)C(=O)c1c-2c(=O)n(CCCN(C)C)c2cc(OC)c(OC)cc12 | 60.6% | 48.9% | 59.2% | 43.8% | 72.2% | 86.8% | 77% | 17.3% | 111% |  | 53.1% | 64.6% | 31.9% | 10.6% | 15.4% | 13.8% | 1.53% (active) | 113% | 102% | 85.5% |
| COc1cc(C(=O)/C=C/c2cc(-c3cc(OC)c(OC)c(OC)c3)n[nH]2)cc(OC)c1OC | -47.5% (active) | 54.9% | 55.4% | -57.9% (active) | 12.9% | 21.3% | 51% | -62.7% (active) | -59.5% (active) | 4.38% (active) | 2.09% (active) | -77.2% (active) | -25.8% (active) | 8.9% (active) | -23.8% (active) | 7.64% (active) | -7.98% (active) |  |  | 29.2% |
| O=C(/C=C/c1cc2ccccc2[nH]c1=O)c1ccc2c(c1)OCO2 | 85.3% | 86.7% | 88.4% | 86.4% | 77.5% | 96% | 90.5% | 76.4% | 98.6% |  | 93.5% | 63.7% | 103% | 118% |  | 66% | 52.5% | 95.9% | 97.3% | 97.6% |
| O=C1OCC2=C1C(c1cccc(Cl)c1)c1cc3c(cc1N2CCO)CCC3 (stereo not given) | -9.18% (active) | 40.5% | 29.8% | 3.51% (active) | 20.4% | -8.14% (active) | 26.6% | 12.6% | 59.2% |  | 21.1% | 19% | 25.5% | 11.2% | 10.4% | 13.7% | 27.6% | 38.9% | 56.6% | -20.5% (active) |
| COc1cc(-c2cc(C(=O)N3CCN(C(=O)c4ccccc4NCc4cccs4)CC3)nc3cc(-c4ccccc4)nn23)cc(OC)c1OC | 28% | 71% | 85.1% | 72.1% | 34% | 37.9% | 60% | 70% | 81.5% |  | 87.5% | 39.8% | 73.9% | 55.2% | 73.9% | 79.3% | 23% | 94.4% | 70.1% | 74.2% |
| Cc1ccc(-c2nc(/C=C3/C(=O)N(C)c4ccc(F)cc43)c3ccccn23)cc1 | 112% | 87.4% | 101% | 80.8% | 113% | 95.6% | 97.8% | 95.9% | 108% |  | 96.1% | 85.8% | 88.5% | 105% | 111% | 100% | 97.5% | 98.1% | 128% | 95.9% |
| Cc1cc(C)c(NC(=O)c2sc3nc4c(cc3c2N)C(=O)CCC4)c(C)c1 | 0.48% (active) | 0% (active) | 40.2% | 21.1% | 23.5% | 11.3% | 23.2% | 50.6% | 56% | 36.1% |  | 56.9% | 55.3% | -22.2% (active) | 22.1% | 43% | 10.5% |  | 44.8% | -7.37% (active) |
| O=C1OCC2=C1C(c1cccc(Cl)c1)c1cc3c(cc1N2CCO)OCO3 (stereo not given) | 4.61% (active) | 11.7% | 37.8% | 17.1% | 25.2% | 19% | 22.2% | 42.8% | 51.3% |  | 42.9% | 45.1% | 46.3% | 39.6% | 9.39% (active) | 26.4% | 32.5% | 56.6% | 58.2% | -7.88% (active) |
| COc1ccc(-c2nn(-c3cccc(NC(=O)Nc4cc(C(F)(F)F)cc(C(F)(F)F)c4)c3)cc2-c2ccncc2)cc1Cl | -17.4% (active) | 6.77% (active) | 30.2% | -75.5% (active) | -14.7% (active) | -37.6% (active) | 7.55% (active) | 12.9% | -5.48% (active) |  | 18.9% | -11.6% (active) | 11% | -12.3% (active) |  | -15.3% (active) | -19.6% (active) |  | 11.8% | -16.5% (active) |
| N#Cc1cc(-c2cc3ccccc3o2)oc1N | 7.97% (active) | 24.4% | 24.5% | 3.63% (active) | -24.5% (active) | -86.7% (active) | 29.2% | 3.98% (active) | 41.2% |  | 8.73% (active) |  | 1.36% (active) | -10.4% (active) | -29.6% (active) | -12.4% (active) | -23.5% (active) |  | 11.9% |  |
| CCC1(C(C)C)NC(=O)NC1=O (stereo not given) | 106% | 100% | 101% | 98.2% | 98.5% | 104% | 94.6% | 99.7% |  | 83.8% | 88.1% | 82.1% | 99.9% | 104% |  | 101% | 90.2% | 99.4% | 113% |  |
| COc1cc(Cl)cc(-c2nn(-c3cccc(NC(=O)Nc4ccc(Cl)c(C(F)(F)F)c4)c3)cc2-c2ccncc2)c1 | 5.57% (active) | 14.5% | 28.1% | -48.3% (active) | -13% (active) | -71.2% (active) | 6.62% (active) | 4.81% (active) | 23.6% |  | 13.8% | 11.1% | 8.78% (active) | 9.38% (active) |  | -9.68% (active) | -27.5% (active) |  | 37.5% | -9.18% (active) |
| CCN(CCCCCCN1CC(=O)N(CCCCCCN(CC)Cc2ccccc2OC)CC1=O)Cc1ccccc1OC | 20% | 76.6% | 94.8% | 88.8% | 77.1% | 90.9% | 104% | 85.8% |  | 63.4% | 93.9% | 91.9% | 110% | 90.3% |  | 42.7% | 39.3% | 72.9% | 87.6% |  |
| CCN(CC)CCSCCN(CC)CC | 104% | 96.3% | 106% | 91.7% | 96.5% | 99.6% | 102% | 99% | 103% |  | 101% | 97.1% | 99% | 98% | 91.9% | 105% | 98.5% |  | 103% | 89.4% |
| CC/C(=C(/c1ccc(OCCN(C)C)cc1)c1ccc(OC(=O)CCCCC(=O)c2c(C)[nH]c(/C=C3\N=C(c4ccc[nH]4)C=C3OC)c2C)cc1)c1ccccc1 | 14.3% | 42.3% | 91.8% | 43.5% | 42.3% | 36.4% | 75.1% | 14% | 85.6% |  | 62.3% | 45.4% | 67.1% | 47.6% | 9.97% (active) | 26.7% | 45.3% |  | 103% | 75.7% |
| O=C(Cc1csc2nc(-c3ccc(Cl)cc3)cn12)N/N=C/c1ccccc1O | 82.1% | 68.6% | 60.8% | 42.2% | 55.2% | 45.8% | 46% | 38.6% |  | 75.8% | 61% | 27.2% | 26.4% | 34.5% | 20.2% | 10.5% | -11.5% (active) | 32.2% | 57.1% |  |
| COc1cc([C@@H]2c3cc4c(cc3C(Br)[C@H]3COC(=O)[C@H]23)OCO4)cc(OC)c1OC (stereo not given in full) | -10.4% (active) | 9.76% (active) | -32.3% (active) | 1.29% (active) | 0.631% (active) | -64.9% (active) | 14.1% | 23.8% |  | 7.95% (active) | 31% | 8.5% (active) | 22.5% | 12.3% | -15.5% (active) |  |  | 22% | 54.2% |  |

Reference: PubChem BioAssay (NCI)
